Results: PubChem BioAssay (EPA / NIEHS)
Results filed as inconclusive are left out. The source made the active and inactive calls. How the source made its calls, unless noted: active means hit-call score of the fitted dose curve at least 0.9, where 1 is the maximum; inactive means score below 0.9.

Assays:
[1] = molecular target: Hepatocyte nuclear factor 4-alpha (Homo sapiens) (UniProt P41235); assay: ATG_HNF4a_TRANS: Attagene TRANS-FACTORIAL HepG2 Assay for human Hepatocyte Nuclear Factor 4 alpha (HNF4a) (AID 2282982; active means hit-call score of the fitted dose curve at least 0.9, where 1 is the maximum); conditions: HepG2 HNF4a transactivation reporter, mRNA readout
Procedure, shortened: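 Transient MRTU transfection of HepG2, 24 h dosing. Readout: reporter mRNA via RT-PCR + capillary electrophoresis, fluorescence; activity fit upward relative to DMSO control.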

[2] = molecular target: Nuclear receptor subfamily 4 group A member 2 (Homo sapiens) (UniProt P43354); assay: ATG_NURR1_TRANS: Attagene TRANS-FACTORIAL HepG2 Assay for human Nuclear Receptor Related Protein 1 (NURR1) (AID 2282985; active means hit-call score of the fitted dose curve at least 0.9, where 1 is the maximum); conditions: HepG2 Attagene TRANS reporter, mRNA readout
Procedure, shortened: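 Read-out: reporter mRNA induction by RT-PCR plus capillary electrophoresis with fluorescence detection, after 24 h dosing of transfected HepG2 cells. Exogenous NR-Gal4 chimera activity drives GAL4-UAS reporter; activity fitted upward versus DMSO.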

[3] = molecular target: Transcriptional activator Myb (Homo sapiens) (UniProt P10242); assay: ATG_Myb_CIS: Attagene CIS-FACTORIAL HepG2 Assay for human Myeloblastosis (Myb) Proto-Oncogene Transcription Factor (AID 2282986); conditions: HepG2 Attagene CIS-FACTORIAL Myb reporter transcription; actives raise or lower the signal
Procedure, shortened: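 Fluorescence signals from capillary electrophoresis of RT-PCR-amplified reporter cDNA give the read-out. Cells: HepG2 transfected with multiple cis-regulated reporter units. Exposure lasts 24 hours; DMSO defines baseline for gain or loss of signal.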

[4] = molecular target: Nuclear respiratory factor 1 (Homo sapiens) (UniProt Q16656); assay: ATG_NRF1_CIS: Attagene CIS-FACTORIAL HepG2 Assay for human Nuclear Respiratory Factor 1 (NRF1) Orphan Gene (AID 2282987); conditions: HepG2 NRF1 cis-element reporter, Attagene multiplex; actives raise or lower the signal
Procedure, shortened: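 Transcriptional reporter readout, one component of a 52-endpoint multiplexed HepG2 panel. Exposure 24 h; mRNA detected via RT-PCR and fluorescent capillary electrophoresis; fitting in both directions against DMSO.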

[5] = ATG_NFI_CIS: Attagene CIS-FACTORIAL HepG2 Assay for human Nuclear Factor I (NFI) (AID 2282989); conditions: HepG2 cis-regulatory reporter, NFI response element transcription; actives raise or lower the signal
Procedure, shortened: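 Read-out: reporter mRNA via RT-PCR plus capillary electrophoresis with fluorescence detection. Transiently transfected HepG2 (endogenous TF activity on cis promoters), 24 h compound exposure; gain or loss of signal fitted against DMSO.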

[6] = molecular target: Myc proto-oncogene protein (Homo sapiens) (UniProt P01106); assay: ATG_Myc_CIS: Attagene CIS-FACTORIAL HepG2 Assay for human Myelocytomatosis (Myc) Proto-Oncogene Transcription Factor (AID 2282990); conditions: HepG2, Attagene cis-reporter transcription factor activity; actives raise or lower the signal
Procedure, shortened: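 Read-out: fluorescent reporter mRNA fragments resolved by capillary electrophoresis after RT-PCR. Human HepG2 liver cells carried transfected cis-element reporter units and were dosed for 24 h. Gain or loss of signal fitted relative to DMSO baseline.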

[7] = ATG_NRF2_ARE_CIS: Attagene CIS-FACTORIAL HepG2 Assay for human Nuclear Factor Erythroid 2 Related Factor 2 (NFR2) response to Antioxidant Response Elements (ARE) (AID 2282992); conditions: HepG2 Attagene ARE/NRF2 reporter, transcription factor activity; actives raise or lower the signal;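 on AC50: reporter mRNA level measured by RT-PCR and capillary electrophoresis fluorescence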
Procedure, shortened: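 Readout: reporter mRNA quantified by RT-PCR plus FAM-labelled primer extension, HpaI digestion and capillary electrophoresis, 24 h after dosing transfected HepG2 cells. Gain or loss of signal is fitted bidirectionally against DMSO baseline.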

[8] = ATG_Oct_MLP_CIS: Attagene CIS-FACTORIAL HepG2 Assay for human Octamer-Binding Transcription Factor (Oct) (AID 2282993); conditions: HepG2 Attagene cis-factorial Oct reporter, mRNA; actives raise or lower the signal
Procedure, shortened: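 Read-out: reporter mRNA via RT-PCR plus capillary electrophoresis of 6-FAM-labelled fragments. Transiently transfected HepG2, 24 h exposure, endogenous TF activity on cis elements. Gain or loss of signal fitted relative to DMSO.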

[9] = molecular target: Cellular tumor antigen p53 (Homo sapiens) (UniProt P04637); assay: ATG_p53_CIS: Attagene CIS-FACTORIAL HepG2 Assay for human p53 Transcription Factor (AID 2282994); conditions: HepG2 p53 cis-element reporter, Attagene mRNA; actives raise or lower the signal
Procedure, shortened: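 Read-out: reporter mRNA by RT-PCR plus capillary electrophoresis with fluorescence detection. Human HepG2 liver cells carried transfected multi-reporter cis-element constructs, dosed 24 h. Gain or loss of signal fitted bidirectionally against DMSO control.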

[10] = molecular target: Oxysterols receptor LXR-beta (Homo sapiens) (UniProt P55055); assay: ATG_LXRb_TRANS: Attagene TRANS-FACTORIAL HepG2 Assay for human Liver X Receptor beta (LXRb) (AID 2282981; active means hit-call score of the fitted dose curve at least 0.9, where 1 is the maximum); conditions: HepG2 Attagene TRANS GAL4-LXRb reporter, mRNA
Procedure, shortened: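 Readout: fluorescent reporter mRNA fragments resolved by capillary electrophoresis after RT-PCR. System: transiently transfected human HepG2, exogenous LXRb-Gal4 chimera driving GAL4-UAS reporter, 24 h dosing. Activity fitted upward against DMSO baseline.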

[11] = ATG_M_06_TRANS: Attagene TRANS-FACTORIAL HepG2 Assay for M06 Transcription Factor (Internal Marker) (AID 2282983; active means hit-call score of the fitted dose curve at least 0.9, where 1 is the maximum;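 further: reporter transcript level by RT-PCR then capillary electrophoresis fluorescence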); conditions: HepG2 Attagene TRANS M06 internal marker reporter
Procedure, shortened: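 Multi-reporter-transfected HepG2, 24 h treatment; reporter transcripts quantified via RT-PCR, primer-extension labelling and CE. DMSO-normalized gain-of-signal fit.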

[12] = ATG_M_32_TRANS: Attagene TRANS-FACTORIAL HepG2 Assay for M32 Transcription Factor (Internal Marker) (AID 2282984; active means hit-call score of the fitted dose curve at least 0.9, where 1 is the maximum;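 further: transcript level of a background control reporter unit measured by RT-PCR and capillary electrophoresis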); conditions: HepG2 Attagene TRANS M32 internal marker reporter
Procedure, shortened: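 Read-out: fluorescent reporter cDNA fragments resolved by capillary electrophoresis after RT-PCR of total RNA. Transfected HepG2 cells were exposed to chemical for 24 h. Activity scored in the positive direction relative to DMSO.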

[13] = BSK_3C_TissueFactor: BioMAP Diversity Plus: 3C Assay for Tissue Factor Biomarker Activity (AID 2282997); conditions: BioMAP 3C HUVEC, tissue factor biomarker readout; actives raise or lower the signal
Procedure, shortened: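 In this endothelial system, HUVEC are treated for 24 h and Tissue Factor is assessed by ELISA, normalised to DMSO.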

[14] = BSK_3C_uPAR: BioMAP Diversity Plus: 3C Assay for Urokinase-type plasminogen activator receptor (uPAR) Biomarker Activity (AID 2282998); conditions: BioMAP 3C HUVEC, uPAR biomarker ELISA; actives raise or lower the signal
Procedure, shortened: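 HUVEC primary cells; 24 h post-dose; uPAR by ELISA; gain or loss of signal fitted bidirectionally vs DMSO baseline.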

[15] = BSK_3C_VCAM1: BioMAP Diversity Plus: 3C Assay for Vascular cell adhesion molecule 1 (VCAM1) Biomarker Activity (AID 2282999); conditions: BioMAP 3C HUVEC, VCAM1 ELISA, cytokine-stimulated; actives raise or lower the signal
Procedure, shortened: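 HUVEC primary cells, 24 h compound exposure; VCAM-1 by ELISA; gain/loss of signal fitted bidirectionally vs DMSO baseline.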

[16] = ATG_NF_kB_CIS: Attagene CIS-FACTORIAL HepG2 Assay for human Nuclear Factor Kappa B (NF-kB) (AID 2282991); conditions: HepG2 Attagene cis-factorial NF-kB reporter mRNA; actives raise or lower the signal
Procedure, shortened: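 HepG2, transient multi-reporter transfection, cis promoter elements (endogenous TFs). 24 h exposure. Total RNA → RT → PCR → 6-FAM label → HpaI → CE. Gain/loss vs DMSO.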

[17] = molecular target: Oxysterols receptor LXR-alpha (Homo sapiens) (UniProt Q13133); assay: ATG_LXRa_TRANS: Attagene TRANS-FACTORIAL HepG2 Assay for human Liver X Receptor alpha (LXRa) (AID 2282980; active means hit-call score of the fitted dose curve at least 0.9, where 1 is the maximum); conditions: HepG2 Attagene TRANS reporter, LXRa transactivation
Procedure, shortened: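 In this multiplexed TRANS system, compounds act on HepG2 cells carrying GAL4-UAS reporter units and a receptor-GAL4 fusion for 24 h. Induced reporter RNA is amplified, fluorescently labelled and sized by capillary electrophoresis, with DMSO as baseline.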

Measured: AC50

Chain of Oxysterols receptor LXR-beta (Homo sapiens) (P55055 whole entry, looked up, the tested form may be a part): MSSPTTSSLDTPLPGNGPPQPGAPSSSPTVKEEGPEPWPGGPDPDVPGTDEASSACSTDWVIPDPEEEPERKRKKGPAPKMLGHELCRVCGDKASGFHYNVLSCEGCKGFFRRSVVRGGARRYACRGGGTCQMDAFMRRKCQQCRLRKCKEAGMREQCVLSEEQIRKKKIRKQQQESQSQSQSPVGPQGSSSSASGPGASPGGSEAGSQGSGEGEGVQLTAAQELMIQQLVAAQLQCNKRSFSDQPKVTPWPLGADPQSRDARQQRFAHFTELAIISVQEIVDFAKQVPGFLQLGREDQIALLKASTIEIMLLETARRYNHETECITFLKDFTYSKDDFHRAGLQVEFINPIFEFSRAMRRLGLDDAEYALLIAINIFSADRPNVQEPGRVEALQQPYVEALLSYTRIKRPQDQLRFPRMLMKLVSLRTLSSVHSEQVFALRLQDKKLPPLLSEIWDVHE
Chain of Hepatocyte nuclear factor 4-alpha (Homo sapiens) (P41235 whole entry, looked up): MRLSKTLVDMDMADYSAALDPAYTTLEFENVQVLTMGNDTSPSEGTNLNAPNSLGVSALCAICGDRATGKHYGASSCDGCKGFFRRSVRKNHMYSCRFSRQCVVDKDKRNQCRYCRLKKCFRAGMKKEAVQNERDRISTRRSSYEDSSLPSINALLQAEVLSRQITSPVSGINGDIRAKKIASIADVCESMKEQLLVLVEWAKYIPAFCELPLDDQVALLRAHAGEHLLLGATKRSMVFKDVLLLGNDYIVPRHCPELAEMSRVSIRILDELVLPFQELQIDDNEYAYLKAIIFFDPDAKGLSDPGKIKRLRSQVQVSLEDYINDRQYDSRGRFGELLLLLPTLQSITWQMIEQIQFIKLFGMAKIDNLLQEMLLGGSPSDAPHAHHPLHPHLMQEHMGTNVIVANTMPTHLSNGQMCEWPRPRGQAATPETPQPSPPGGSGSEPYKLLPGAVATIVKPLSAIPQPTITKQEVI
Chain of Myc proto-oncogene protein (Homo sapiens) (P01106 whole entry, looked up, the tested form may be a part): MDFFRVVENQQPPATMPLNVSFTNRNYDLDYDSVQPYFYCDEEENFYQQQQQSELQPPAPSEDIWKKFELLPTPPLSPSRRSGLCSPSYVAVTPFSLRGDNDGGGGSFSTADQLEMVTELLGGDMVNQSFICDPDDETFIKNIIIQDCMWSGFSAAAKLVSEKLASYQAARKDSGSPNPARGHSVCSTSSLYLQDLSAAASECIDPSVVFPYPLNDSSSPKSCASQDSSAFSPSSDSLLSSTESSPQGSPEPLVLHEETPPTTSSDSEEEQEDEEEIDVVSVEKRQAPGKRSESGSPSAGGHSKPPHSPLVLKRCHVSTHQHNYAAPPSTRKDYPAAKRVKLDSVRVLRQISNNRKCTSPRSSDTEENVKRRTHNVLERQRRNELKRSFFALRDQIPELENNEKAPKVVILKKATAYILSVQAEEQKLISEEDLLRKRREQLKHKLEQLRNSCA
Chain of Nuclear receptor subfamily 4 group A member 2 (Homo sapiens) (P43354 whole entry, looked up, the tested form may be a part): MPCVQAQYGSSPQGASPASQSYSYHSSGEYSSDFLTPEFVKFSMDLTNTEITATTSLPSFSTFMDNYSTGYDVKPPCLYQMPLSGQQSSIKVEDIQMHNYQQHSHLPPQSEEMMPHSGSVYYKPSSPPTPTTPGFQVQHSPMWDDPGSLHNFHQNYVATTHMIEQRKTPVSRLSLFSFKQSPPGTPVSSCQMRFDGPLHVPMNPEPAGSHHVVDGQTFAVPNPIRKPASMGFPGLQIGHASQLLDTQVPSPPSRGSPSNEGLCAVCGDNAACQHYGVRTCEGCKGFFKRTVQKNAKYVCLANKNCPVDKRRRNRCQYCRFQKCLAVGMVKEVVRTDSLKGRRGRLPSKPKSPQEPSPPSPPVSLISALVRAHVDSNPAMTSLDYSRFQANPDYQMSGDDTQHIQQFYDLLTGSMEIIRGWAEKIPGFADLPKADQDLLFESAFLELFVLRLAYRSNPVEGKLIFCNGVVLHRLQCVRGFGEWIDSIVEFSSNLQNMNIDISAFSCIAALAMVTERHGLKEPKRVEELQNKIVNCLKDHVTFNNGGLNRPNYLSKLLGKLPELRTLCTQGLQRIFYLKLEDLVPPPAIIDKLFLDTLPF
Chain of Cellular tumor antigen p53 (Homo sapiens) (P04637 whole entry, looked up): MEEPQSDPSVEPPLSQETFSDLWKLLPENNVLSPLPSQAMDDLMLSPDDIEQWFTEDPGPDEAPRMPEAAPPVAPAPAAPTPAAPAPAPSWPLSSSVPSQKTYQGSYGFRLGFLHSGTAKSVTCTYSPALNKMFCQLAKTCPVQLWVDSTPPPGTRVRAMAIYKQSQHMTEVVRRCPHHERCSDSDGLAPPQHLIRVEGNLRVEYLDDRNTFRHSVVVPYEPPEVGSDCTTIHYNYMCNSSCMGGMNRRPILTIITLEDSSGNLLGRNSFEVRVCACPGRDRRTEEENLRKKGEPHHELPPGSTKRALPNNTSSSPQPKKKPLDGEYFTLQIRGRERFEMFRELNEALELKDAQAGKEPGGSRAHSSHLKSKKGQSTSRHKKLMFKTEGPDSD
Chain of Oxysterols receptor LXR-alpha (Homo sapiens) (Q13133 whole entry, looked up, the tested form may be a part): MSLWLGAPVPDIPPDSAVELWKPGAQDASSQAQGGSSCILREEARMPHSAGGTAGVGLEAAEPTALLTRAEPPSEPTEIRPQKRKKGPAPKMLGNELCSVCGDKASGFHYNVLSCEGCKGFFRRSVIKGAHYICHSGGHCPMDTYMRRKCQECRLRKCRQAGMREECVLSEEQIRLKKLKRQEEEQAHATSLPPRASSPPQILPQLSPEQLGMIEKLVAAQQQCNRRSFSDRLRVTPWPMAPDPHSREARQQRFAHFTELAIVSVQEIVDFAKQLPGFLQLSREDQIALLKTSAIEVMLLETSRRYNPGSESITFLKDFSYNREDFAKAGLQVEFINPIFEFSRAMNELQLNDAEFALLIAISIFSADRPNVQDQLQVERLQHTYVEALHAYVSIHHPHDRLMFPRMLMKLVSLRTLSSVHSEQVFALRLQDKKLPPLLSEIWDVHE
Chain of Transcriptional activator Myb (Homo sapiens) (P10242 whole entry, looked up): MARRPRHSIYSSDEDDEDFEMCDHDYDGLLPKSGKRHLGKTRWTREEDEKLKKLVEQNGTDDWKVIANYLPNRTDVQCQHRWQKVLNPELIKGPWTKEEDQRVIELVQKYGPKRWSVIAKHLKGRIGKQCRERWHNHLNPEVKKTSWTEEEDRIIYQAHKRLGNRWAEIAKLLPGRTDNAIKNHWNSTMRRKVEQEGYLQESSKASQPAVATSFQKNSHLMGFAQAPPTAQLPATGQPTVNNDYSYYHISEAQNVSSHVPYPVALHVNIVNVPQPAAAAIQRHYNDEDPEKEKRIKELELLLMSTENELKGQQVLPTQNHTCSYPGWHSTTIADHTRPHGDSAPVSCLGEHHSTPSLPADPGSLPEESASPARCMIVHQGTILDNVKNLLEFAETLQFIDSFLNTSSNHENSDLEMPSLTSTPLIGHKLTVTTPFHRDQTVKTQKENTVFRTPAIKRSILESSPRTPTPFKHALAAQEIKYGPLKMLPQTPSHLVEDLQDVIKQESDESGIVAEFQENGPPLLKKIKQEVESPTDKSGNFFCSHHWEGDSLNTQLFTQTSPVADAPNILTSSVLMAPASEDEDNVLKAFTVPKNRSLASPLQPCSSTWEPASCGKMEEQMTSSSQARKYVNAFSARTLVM
Chain of Nuclear respiratory factor 1 (Homo sapiens) (Q16656 whole entry, looked up): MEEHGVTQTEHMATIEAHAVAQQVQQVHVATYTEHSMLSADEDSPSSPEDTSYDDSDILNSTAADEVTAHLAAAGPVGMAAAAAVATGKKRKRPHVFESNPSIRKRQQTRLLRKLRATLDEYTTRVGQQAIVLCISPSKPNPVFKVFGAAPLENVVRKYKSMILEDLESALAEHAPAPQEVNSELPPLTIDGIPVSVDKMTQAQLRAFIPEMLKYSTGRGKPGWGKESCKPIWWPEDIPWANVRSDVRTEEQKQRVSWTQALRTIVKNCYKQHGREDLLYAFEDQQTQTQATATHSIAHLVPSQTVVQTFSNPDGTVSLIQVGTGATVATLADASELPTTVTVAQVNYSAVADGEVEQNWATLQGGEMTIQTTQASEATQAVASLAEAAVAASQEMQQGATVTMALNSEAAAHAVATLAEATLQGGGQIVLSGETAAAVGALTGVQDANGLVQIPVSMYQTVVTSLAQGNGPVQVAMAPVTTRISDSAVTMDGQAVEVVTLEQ

COC(=O)c1ccccc1C
inactive: [1] | [2] | [3] | [4] | [5] | [6] | [7] | [8] | [9]

C=CC(=O)OCC(C)OCC(C)OCC(C)OC(=O)C=C (stereo not given)
active: [3] 65.2 µM | [7] 25.6 µM | [8] 29.5 µM | [9] 145 µM | [13] 11.6 µM | [14] 24.6 µM | [15] 12.1 µM
inactive: [10] | [1] | [11] | [12] | [4] | [5] | [6]

NC(=O)Nc1ccccc1
inactive: [1] | [3] | [4] | [5] | [6] | [16] | [7] | [8] | [9]

CC(C)c1ccc(O)c(C(C)C)c1
active: [7] 24.6 µM
not listed: [1] | [10] | [13] | [14] | [15]
inactive: all other assays above

CC/C=C\CCOC(=O)c1ccccc1O
active: [7] 100 µM | [9] 138 µM | [13] 25.4 µM | [14] 31.8 µM | [15] 30.1 µM
not listed: [10] | [11] | [17]
inactive: all other assays above

CN(C)Cc1cc(CN(C)C)c(O)c(CN(C)C)c1
not listed: [3] | [10] | [12] | [13] | [14] | [15] | [17]
inactive: all other assays above

C1CNCCN1
not listed: [1] | [2] | [10] | [12] | [17]
inactive: all other assays above

C[Si](C)(C)N[Si](C)(C)C
inactive: [1] | [11] | [3] | [4] | [5] | [6] | [7] | [8] | [9]

O=C(Oc1ccccc1)c1ccccc1O
inactive: [10] | [11] | [2] | [3] | [4] | [5] | [6] | [7] | [8]

O=C1CCCCCCCCCCCN1
not listed: [1] | [2] | [10] | [12]
inactive: all other assays above

CC1=NN(c2ccc(S(=O)(=O)O)cc2)C(=O)C1N=Nc1ccccc1 (stereo not given)
not listed: [1] | [12] | [13] | [14] | [15] | [17]
inactive: all other assays above

CCOC(=O)c1ccccc1C
not listed: [1] | [12] | [13] | [14] | [15] | [17]
inactive: all other assays above

Cc1cc(C)c(C=O)c(C)c1
not listed: [2] | [11] | [12] | [13] | [14] | [15] | [17]
inactive: all other assays above

CCCCCCCCCC[N+](C)(CCCCCCCCCC)CCC[Si](OC)(OC)OC
inactive: [10] | [1] | [2] | [4] | [5] | [16]
active: [3] 15.9 µM | [6] 14.6 µM | [7] 16 µM

CC1=CC=C(C(C)C)CC1
active: [7] 152 µM
not listed: [2] | [10] | [12] | [16]
inactive: all other assays above
